Hits are enriched below; roughly 9.2% of the tested compounds scored in any of these assays.
Rab9 promoter act: Rab9 promoter activation; 320,000 tested, 2.8% active; Potency, µM (top dose mostly 9.22 µM), for inactives: at the top dose activation, negative = inhibition, hits mostly activators; Huh7 Rab9 promoter-luciferase reporter, luminescence, 24 h; note: % of control where 0% means no effect; nearly all actives have a fitted effect of over 60% in size
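Stable Rab9-luc Huh7, 1500 cells/well, 2 h settle; cmpd in DMSO, 24 h, 37 °C/5% CO2; luciferase reagent 10 min RT; luminescence.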
NPC1 promoter act: NPC1 promoter activation | 320,000 tested, 2.4% active | Potency, µM (top dose mostly 9.22 µM), without a hit: at the highest dose activation, hits mostly activators | Huh7 NPC1 promoter luciferase reporter, 24 h; note: % of control where 0% means no effect; nearly all actives have a fitted effect of over 60% in size
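In 1536-well qHTS, Huh7 cells harboring an NPC1 promoter–luciferase construct received compound for 24 h; activation was quantified by luminescence following luciferase reagent addition.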
FLuc counter: inhibits or activates purified firefly luciferase, miR-21 counter-screen; 360,000 tested, 6.9% active; P08659; Potency, µM (doses to about 57.5 µM), for the others: at the top dose activity change, negative = inhibition, actives largely listed as inhibitors; purified FLuc, Km substrates, luminescence inhibition;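 note: plate controls were vehicle for no effect and reference inhibitor for full effect; nearly all actives have a fitted effect of over 55% in size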
Target sequence (P08659 whole entry, looked up): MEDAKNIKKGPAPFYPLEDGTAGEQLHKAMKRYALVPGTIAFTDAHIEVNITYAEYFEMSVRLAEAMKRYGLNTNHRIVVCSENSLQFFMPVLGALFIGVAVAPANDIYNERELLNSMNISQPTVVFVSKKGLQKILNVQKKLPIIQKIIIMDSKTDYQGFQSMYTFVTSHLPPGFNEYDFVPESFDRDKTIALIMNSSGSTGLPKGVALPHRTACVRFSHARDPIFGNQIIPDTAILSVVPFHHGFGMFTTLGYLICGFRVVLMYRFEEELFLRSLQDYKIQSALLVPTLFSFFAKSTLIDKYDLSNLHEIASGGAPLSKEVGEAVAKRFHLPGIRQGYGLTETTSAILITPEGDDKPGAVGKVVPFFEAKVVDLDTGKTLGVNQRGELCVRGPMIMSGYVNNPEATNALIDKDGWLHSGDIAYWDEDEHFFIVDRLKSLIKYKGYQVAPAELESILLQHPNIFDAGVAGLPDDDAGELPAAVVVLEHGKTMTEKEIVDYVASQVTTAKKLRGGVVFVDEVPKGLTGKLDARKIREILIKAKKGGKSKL
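Purified P. pyralis luciferase (10nM final) with 10uM D-luciferin and 10uM ATP (Km levels) in 50mM Tris acetate pH 7.5, 10mM Mg acetate, 0.01% Tween-20, 0.05% BSA; qHTS 6-point titration, ~60 µM downward; luminescence read.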
ELG1 genotox: genotoxicity induction in ELG1-luciferase HEK293T cells; HEK293T ELG1-luciferase reporter, luminescence, 16 h; Potency, µM (highest dose often 46 µM), inactives show at the top dose activity change, positive = activation, hits mostly activators; 330,000 tested, 1.3% active; AID 504466; note: % of control where 0% means no effect; nearly all actives have a fitted effect of over 60% in size
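Genotoxicity was scored as increased ELG1-luciferase reporter signal, measured by ONE-Glo luminescence (30 min, room temperature). Compound or vehicle exposure of the HEK293T reporter cells lasted 16 hr at 37°C.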
SMN2 splice enh: SMN2 splice variant enhancement; HEK293 SMN2-luciferase splicing reporter, luminescence, 30-36 h; Potency, µM (series often up to 46.1 µM), for the others: at the top dose activity change, positive = activation, actives largely listed as activators; 210,000 tested, 2.8% active; AID 1458; note: % of control where 0% means no effect; nearly all actives have a fitted effect of over 55% in size
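HEK293 cells carry an SMN2 minigene-luciferase reporter in which exon 7 inclusion puts luciferase in frame. Cells were seeded at 2000 cells/well, attached for 10-12 hours, then exposed to compounds for 30-36 hours at 37C before ONE-Glo luminescence.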
ELG1 repair inh: ELG1-dependent DNA repair inhibition; HEK293T ELG1-luciferase reporter, luminescence, 16 h; DNA damage induced by 5-fluorouridine; Potency, µM (top dose mostly 46.1 µM), for the others: top-dose activity change, negative = inhibition, usual class: inhibitors; 330,000 tested, 2.3% active; AID 504467; note: % is set by controls: 0 for no effect and ±100 for the full control effect; nearly all actives have a fitted effect of over 55% in size
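HEK293T cells expressing luciferase-tagged ELG1 (2,000/well) received 5-Fluorouridine plus compound or DMSO for 16 hr at 37 °C. Luciferase was read by ONE-Glo luminescence after 30 min at room temperature.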
* = called active by the depositor; [ ] = another dose, or the depositor's remark. Calls come from the whole dose curve; as a rule, active = well fitted curve in the direction sought with a large enough effect; inconclusive = small, poorly fitted or top-dose-only effect, or another doubt; inactive = no such curve, though single readings can be large; an effect the other way counts as inactive or inconclusive. Potency is the fitted concentration of half-maximal effect.

What do the screens show for `Nc1ccc2nc(C(F)(F)F)[nH]c2c1`?
Rab9 promoter act: 1%; NPC1 promoter act: -2%; FLuc counter: -2%; ELG1 genotox: 1%; SMN2 splice enh: -2%; ELG1 repair inh: 5%

Results for Cc1cc(O)c(C(=O)Cc2csc(C)n2)c(O)c1 ?
Rab9 promoter act: 4µM*; NPC1 promoter act: inconclusive; FLuc counter: 27µM*; ELG1 genotox: inconclusive; SMN2 splice enh: inconclusive; ELG1 repair inh: inconclusive

How did COc1ccc(NC(=O)c2cccc3c(=O)c4c([nH]c23)CCCC4)cc1 do in these assays?
FLuc counter: -1%

What do the screens show for `CC(=O)Nc1nonc1-c1nnc(SCC(=O)Nc2ccc(C)c(Cl)c2)n1C`?
FLuc counter: -2%

What do the screens show for `Cc1ccc(S(=O)(=O)N2CC(O)C[C@H]2C(=O)OCC(=O)Nc2ccc(N3CCCCC3)cc2)cc1C` (stereo partly drawn)?
Rab9 promoter act: 14%; NPC1 promoter act: 10%; FLuc counter: -14%; ELG1 genotox: 4%; ELG1 repair inh: inconclusive

How did Cn1cnnc1SCC(=O)Nc1ccc(N2CCCCC2)cc1 do in these assays?
Rab9 promoter act: 15%; NPC1 promoter act: 17%; FLuc counter: 13µM*; ELG1 genotox: 8%; ELG1 repair inh: inconclusive

What do the screens show for `Cc1ccc(NC(=O)Nc2cccnc2)cc1NC(=O)Nc1cccnc1`?
Rab9 promoter act: 0%; NPC1 promoter act: 3%; FLuc counter: inconclusive; ELG1 genotox: -19%; ELG1 repair inh: 8.2µM*

How did CC(C)(C)NC(=S)NCc1ccncc1 do in these assays?
Rab9 promoter act: 14%; NPC1 promoter act: 1%; FLuc counter: 0%; ELG1 genotox: 0%; ELG1 repair inh: 4%

What do the screens show for `CCC(=O)Nc1ccc(NC(=O)c2cc3ccccc3o2)cc1`?
Rab9 promoter act: inconclusive; NPC1 promoter act: inconclusive; FLuc counter: inconclusive; ELG1 genotox: 9%; SMN2 splice enh: inconclusive; ELG1 repair inh: inconclusive

How did COc1ccc(-c2nc3nc(C)c(Cc4ccccc4)c(=O)n3[nH]2)cc1 do in these assays?
Rab9 promoter act: 14%; NPC1 promoter act: 13%; FLuc counter: 9.5µM*; ELG1 genotox: inconclusive; SMN2 splice enh: inconclusive; ELG1 repair inh: inconclusive

Results for CSc1ccccc1OCc1cc(C(=O)N2CCCC2c2nonc2C)no1 (stereo not drawn) ?
Rab9 promoter act: 2.2µM*; NPC1 promoter act: 2µM*; FLuc counter: 8.5µM*; ELG1 genotox: inconclusive; ELG1 repair inh: inconclusive

How did CC(=O)N1CCC2(CCCN(C(c3ccccc3)c3ccccc3)C2)CC1 do in these assays?
SMN2 splice enh: -26%

How did O=C(CSc1ccc(-c2ccccc2)nn1)N1CCOCC1 do in these assays?
Rab9 promoter act: 18%; NPC1 promoter act: 17%; FLuc counter: -17%; ELG1 genotox: inconclusive; SMN2 splice enh: 6.3µM*; ELG1 repair inh: inconclusive

What do the screens show for `Cn1cccc1/C=N/NC(=O)c1cc2ccccc2cc1O`?
Rab9 promoter act: inconclusive; NPC1 promoter act: inconclusive; FLuc counter: 19µM*; ELG1 genotox: inconclusive; ELG1 repair inh: inconclusive

Results for CCC(=O)N1CCc2cc(Br)cc(S(=O)(=O)CCC(=O)N(C)c3cccc(C)c3)c21 ?
Rab9 promoter act: -1%; NPC1 promoter act: 5%; FLuc counter: 3%; SMN2 splice enh: -1%

What do the screens show for `COc1cc(/C=C2\NC(=S)N(C)C2=O)ccc1O`?
Rab9 promoter act: 1%; NPC1 promoter act: -8%; FLuc counter: -9%; ELG1 genotox: 9%; SMN2 splice enh: -1%; ELG1 repair inh: 3%

What do the screens show for `CC(C)(C)NC(=O)CSc1ccc(S(=O)(=O)N2CCOCC2)cn1`?
Rab9 promoter act: 1%; NPC1 promoter act: 0%; FLuc counter: 3%; ELG1 genotox: -1%; ELG1 repair inh: -1%

Results for Cc1ccc2nc(-c3ccncc3)[nH]c2c1 ?
Rab9 promoter act: inconclusive; NPC1 promoter act: 2.2µM*; FLuc counter: 8.5µM*; ELG1 genotox: 12µM*; ELG1 repair inh: inconclusive

How did CCOC(=O)COC(=O)c1ccc(O)cc1 do in these assays?
Rab9 promoter act: -4%; NPC1 promoter act: -2%; FLuc counter: -16%; ELG1 genotox: 9%; SMN2 splice enh: -1%; ELG1 repair inh: 5%

How did COc1cc(C(=O)NC(C)C2CC3CCC2C3)cc(OC)c1OC (stereo not drawn) do in these assays?
Rab9 promoter act: -3%; NPC1 promoter act: -4%; FLuc counter: 0%; ELG1 genotox: 9%; ELG1 repair inh: -3%

Results for COc1ccc(OCc2cc(C(=O)N3C[C@@H](C)O[C@@H](C)C3)no2)c(Cl)c1 ?
Rab9 promoter act: 24%; NPC1 promoter act: inconclusive; FLuc counter: inconclusive; ELG1 genotox: inconclusive; ELG1 repair inh: inconclusive

Results for Cc1cccc(N2CCN(CC(=O)Nc3ccc(S(=O)(=O)N4CCOCC4)cc3)CC2)c1C ?
Rab9 promoter act: -19%; NPC1 promoter act: -15%; FLuc counter: -2%; ELG1 genotox: -17%; ELG1 repair inh: 15µM*

What do the screens show for `CC(=O)c1ccc(N2CCN(C(=O)c3cc(-c4ccc5c(c4)OCO5)nc4ccccc34)CC2)cc1`?
Rab9 promoter act: 11%; NPC1 promoter act: 6%; FLuc counter: 7.6µM*; ELG1 genotox: -11%; SMN2 splice enh: inconclusive; ELG1 repair inh: inconclusive

How did Nc1ccc2nc(-c3ccccc3)[nH]c2c1 do in these assays?
Rab9 promoter act: 3.2µM*; NPC1 promoter act: 3.2µM*; FLuc counter: 7.6µM*; ELG1 genotox: inconclusive; SMN2 splice enh: 18µM*; ELG1 repair inh: inconclusive

How did Cc1ccc(C)c(N2CCN(C(=O)c3ccc(-c4nc(COc5ccccc5)c(C)o4)cc3)CC2)c1 do in these assays?
FLuc counter: -6%

Results for CCc1ccc2nc(NC(=O)c3cc(C)on3)sc2c1 ?
Rab9 promoter act: inconclusive; NPC1 promoter act: -5%; FLuc counter: 6µM*; ELG1 genotox: 14%; SMN2 splice enh: inconclusive; ELG1 repair inh: inconclusive

What do the screens show for `O=S(=O)(NCC(c1ccco1)N1CCOCC1)c1ccc(Cl)cc1` (stereo not drawn)?
Rab9 promoter act: -2%; NPC1 promoter act: 1%; FLuc counter: -1%; ELG1 genotox: -2%; SMN2 splice enh: 13%; ELG1 repair inh: -6%

What do the screens show for `CCOc1ccc(NC(=O)CN(C)C(=O)c2ccccc2OCc2cccc(C)c2)cc1OCC`?
Rab9 promoter act: 1%; NPC1 promoter act: -9%; FLuc counter: 10%; ELG1 genotox: -1%; ELG1 repair inh: 10µM*

Assay outcomes as filed in PubChem.
